The results in this text go back to PubChem BioAssay (NCATS).

Structures are written as SMILES. Unmarked numbers belong to inactive results. Results filed as inconclusive are left out. Calls of active or inactive are those of the source. Unless noted, calls come from the whole dose curve; as a rule, active = well fitted curve in the direction sought with a large enough effect; inconclusive = small, poorly fitted or top-dose-only effect, or another doubt; inactive = no such curve, though single readings can be large; an effect the other way counts as inactive or inconclusive.

Assay [1] is described as follows: A High-Content qHTS Against Drug Library for the Identification of Small Molecules that Inhibit DYT1 Early Onset Primary Dystonia-Associated Cell Pathology (AID 1645839; calls by dose curve; note: series mostly up to about 46 µM). The method, boiled down: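 Cells were seeded and left for 24 h, then dosed with compound alongside tetracycline induction of mutant EGFP-TorsinA. They were incubated for 48 h, fixed in 4% paraformaldehyde, permeabilized and imaged for mislocalization (%pathology) and cell count.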
A general note: Quantitative high-throughput screening tests each substance at several concentrations.

Assay [2] deals with Cytochrome P450 2D6 (Homo sapiens) (UniProt P10635). Briefly: Cytochrome P450 family 2 subfamily D member 6 (CYP2D6) small molecule antagonists: luciferase biochemical (cell-free) qHTS assay (AID 1645840; active = well fitted curve in the direction sought with a large enough effect in the repeat runs; an effect the other way counts as inactive or inconclusive; note: nearly all actives have a fitted effect of over 55% in size; note: potency is the fitted concentration of half-maximal effect). The method, boiled down: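 P450-Glo CYP2D6 system: proluciferin substrate converted by enzyme to luciferin, read by luminescence proportional to activity. Enzyme-substrate mix with compound 10 min at room temperature, then NADPH regeneration 1 h before detection reagent.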

The target in assay [3] is Cytochrome P450 2C9 (Homo sapiens) (UniProt P11712). The experiment in a line: Cytochrome P450 family 2 subfamily C member 9 (CYP2C9) small molecule antagonists: luciferase biochemical (cell-free) qHTS assay (AID 1645842; active = well fitted curve in the direction sought with a large enough effect in the repeat runs; an effect the other way counts as inactive or inconclusive; note: nearly all actives have a fitted effect of over 55% in size; note: potency is the fitted concentration of half-maximal effect). The method, boiled down: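 P450-Glo CYP2C9 system: proluciferin substrate with enzyme in mix containing 0.4% BSA, 10 min at room temperature, then NADPH regeneration solution added and incubated 1 h at 37C. Detection reagent stopped reaction; luminescence read after 20 min as RLU.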

A short description of assay [4]: Primary qHTS for inhibitors of nuclear receptor binding SET domain protein 2 (NSD2) in an isogenic RCH-ACV NSD2 p.E1099K mutant (9B) (AID 1645876). Note: nearly all actives have a fitted effect of over 70% in size.
Assay [5] can be described thus: Primary qHTS for inhibitors of nuclear receptor binding SET domain protein 2 (NSD2) in an RCH-ACV wild type WT cells (2C) (AID 1645877). For activity change, negative = cell killing: % is set by controls: 0 for no effect and ±100 for the full control effect. Note: nearly all actives have a fitted effect of over 70% in size.
The nature of assay [6]: NCATS anti-infectives library activity on HEK293 viability as a counter-qHTS vs the C. elegans viability qHTS (AID 1745854).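 Note: HEK293 cells exposed to compounds for 24 hr before the viability read; % is set by controls: 0 for no effect and ±100 for the full control effect.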 The method, boiled down: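 Counter-screen for cytotoxicity: HEK293, 24 hr, 37C, compounds up to 41.7 uM final (a dilution series, 1:5). Readout CellTiter-Glo luminescence, 10 min RT. Digitonin control, […] uM final.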
The target of assay [7] is Rap guanine nucleotide exchange factor 3 (Homo sapiens) (UniProt O95398). Briefly: Confirmatory qHTS for antagonist of cAMP-regulated guanine nucleotide exchange factor 3 (EPAC1) (AID 1645880).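 Note: plate controls were DMSO only for no effect and full effect of the ATA control for full effect; nearly all actives have a fitted effect of over 55% in size.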 The method in brief: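 Released BODIPY-GDP fluoresces less than Rap1-bound BODIPY-GDP; the signal is followed at 480/540 nm at 5-min intervals over 30 min, after 5 min at room temperature. Reactions contain 100 nM EPAC1, 250 nM RAP1B-BODIPY-GDP and 50 uM GDP; results are normalized to ATA and DMSO.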

Assay [8] shares this target. Briefly: Confirmatory qHTS for agonist of cAMP-regulated guanine nucleotide exchange factor 3 (EPAC1) (AID 1645881).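 Note: EPAC1 catalysed release of BODIPY-GDP from Rap1B seen as fluorescence loss; 100% = effect of cAMP agonist control; nearly all actives have a fitted effect of over 75% in size.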
The target of assay [9] is Rap guanine nucleotide exchange factor 4 (Homo sapiens) (UniProt Q8WZA2). The experiment in a line: Confirmatory qHTS for agonist of cAMP-regulated guanine nucleotide exchange factor 4 (EPAC2) (AID 1645884).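 Note: nucleotide exchange releases bodipy-GDP from Rap1 and this lowers its fluorescence; % is set by controls: 0 for no effect and ±100 for the full control effect; nearly all actives have a fitted effect of over 65% in size.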
The target is the same in assay [10]. Briefly: Confirmatory qHTS for antagonist of cAMP-regulated guanine nucleotide exchange factor 4 (EPAC2) (AID 1645885). Note: % is set by controls: 0 for no effect and ±100 for the full control effect; nearly all actives have a fitted effect of over 25% in size.
Assay [11] is described as follows: Viability counterscreen for antagonist of constitutive androstane receptor (CAR) against the NCATS DSHEA and TCM libraries (AID 1794837).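 Note: compound exposure lasted 24 h before viability reading; 0% is about no effect.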 The method in brief: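 Cell viability, CellTiter-Fluor, Ex/Em 405/540 nm, 1 h at 37C. HepG2-CYP2B6-hCAR, 2,500 cells/well; cpds + CITCO 48 uM final (antagonist mode), 24 h, 37C/5% CO2.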
For orientation: The purpose of a counterscreen is to sort out artefacts and off-target activity.

Assay [12] can be described thus: Viability counterscreen for agonist of constitutive androstane receptor (CAR) against the NCATS DSHEA and TCM libraries (AID 1794838). Note: 0% is about no effect. The method, boiled down:
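Viability by CellTiter-Fluor fluorescence, 405/540 nm, after 1 h at 37C. HepG2-CYP2B6-hCAR cells were exposed 24 h to test substances in presence of 0.75 uM PK11195 (final).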

Assay [13] concerns the target Nuclear receptor subfamily 1 group I member 3 (Homo sapiens) (UniProt Q14994). The experiment in a line: Primary qHTS for agonist of constitutive androstane receptor (CAR) against the NCATS DSHEA and TCM libraries (AID 1794839).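 Note: HepG2 cells expressing human CAR with a CYP2B6 reporter plus PK11195 antagonist; 0% is about no effect.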 The method in brief: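 Luminescence from ONE-Glo luciferase was the agonist read-out in HepG2-CYP2B6-hCAR cells exposed 24 h to test substances. Wells also held the CAR antagonist PK11195 at 0.75 µM final. Viability was by CellTiter-Fluor fluorescence.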

The nature of assay [14]: HepG2 viability counterscreen (readout 2: ATP content) against the NCATS DSHEA and TCM libraries (AID 1794840). Note: 0% is about no effect. The method in brief:
(§1)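 1,000 HepG2 cells/well, 4 h attach; compounds ~24 h, 37C/5% CO2. Readout 1: GF-AFC 25 uM final, 30 min, fluorescence 380/510 nm. Readout 2: CellTiter-Glo, 30 min RT, luminescence.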

Assay [15] is described as follows: HepG2 viability counterscreen (readout 1: protease activity) against the NCATS DSHEA and TCM libraries (AID 1794841).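 Note: cells exposed to compounds for about 24 h before the protease read; 0% is about no effect.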 The method, boiled down:
as §1

Sequence of Cytochrome P450 2C9 (Homo sapiens) (P11712 whole entry, looked up): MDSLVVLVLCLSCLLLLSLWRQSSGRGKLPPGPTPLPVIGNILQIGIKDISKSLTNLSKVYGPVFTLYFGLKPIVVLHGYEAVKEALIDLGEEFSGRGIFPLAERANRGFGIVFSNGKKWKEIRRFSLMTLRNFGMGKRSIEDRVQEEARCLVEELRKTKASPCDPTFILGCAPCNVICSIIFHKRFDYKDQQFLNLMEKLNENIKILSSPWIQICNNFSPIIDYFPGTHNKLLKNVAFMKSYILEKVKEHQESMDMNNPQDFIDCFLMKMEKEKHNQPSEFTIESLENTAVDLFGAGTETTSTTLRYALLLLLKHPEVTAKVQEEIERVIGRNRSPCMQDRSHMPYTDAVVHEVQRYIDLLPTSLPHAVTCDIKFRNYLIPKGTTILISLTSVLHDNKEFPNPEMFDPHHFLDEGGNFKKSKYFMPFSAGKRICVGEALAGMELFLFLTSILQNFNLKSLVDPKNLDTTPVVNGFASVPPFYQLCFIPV
Sequence of Cytochrome P450 2D6 (Homo sapiens) (P10635 whole entry, looked up): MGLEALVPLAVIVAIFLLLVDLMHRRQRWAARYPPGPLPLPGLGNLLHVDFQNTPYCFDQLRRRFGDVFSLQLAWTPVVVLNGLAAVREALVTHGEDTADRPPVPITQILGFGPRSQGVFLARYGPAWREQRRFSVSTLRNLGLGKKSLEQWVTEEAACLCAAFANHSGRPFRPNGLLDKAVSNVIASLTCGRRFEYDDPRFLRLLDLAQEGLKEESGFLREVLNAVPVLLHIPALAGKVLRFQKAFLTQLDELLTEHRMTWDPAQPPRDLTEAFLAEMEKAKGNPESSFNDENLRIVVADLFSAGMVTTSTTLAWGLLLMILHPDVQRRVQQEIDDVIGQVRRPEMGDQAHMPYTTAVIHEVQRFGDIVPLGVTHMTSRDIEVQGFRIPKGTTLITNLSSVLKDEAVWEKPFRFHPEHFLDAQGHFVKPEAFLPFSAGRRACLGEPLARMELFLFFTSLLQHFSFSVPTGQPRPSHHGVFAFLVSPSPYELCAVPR
Sequence of Rap guanine nucleotide exchange factor 3 (Homo sapiens) (O95398 whole entry, looked up): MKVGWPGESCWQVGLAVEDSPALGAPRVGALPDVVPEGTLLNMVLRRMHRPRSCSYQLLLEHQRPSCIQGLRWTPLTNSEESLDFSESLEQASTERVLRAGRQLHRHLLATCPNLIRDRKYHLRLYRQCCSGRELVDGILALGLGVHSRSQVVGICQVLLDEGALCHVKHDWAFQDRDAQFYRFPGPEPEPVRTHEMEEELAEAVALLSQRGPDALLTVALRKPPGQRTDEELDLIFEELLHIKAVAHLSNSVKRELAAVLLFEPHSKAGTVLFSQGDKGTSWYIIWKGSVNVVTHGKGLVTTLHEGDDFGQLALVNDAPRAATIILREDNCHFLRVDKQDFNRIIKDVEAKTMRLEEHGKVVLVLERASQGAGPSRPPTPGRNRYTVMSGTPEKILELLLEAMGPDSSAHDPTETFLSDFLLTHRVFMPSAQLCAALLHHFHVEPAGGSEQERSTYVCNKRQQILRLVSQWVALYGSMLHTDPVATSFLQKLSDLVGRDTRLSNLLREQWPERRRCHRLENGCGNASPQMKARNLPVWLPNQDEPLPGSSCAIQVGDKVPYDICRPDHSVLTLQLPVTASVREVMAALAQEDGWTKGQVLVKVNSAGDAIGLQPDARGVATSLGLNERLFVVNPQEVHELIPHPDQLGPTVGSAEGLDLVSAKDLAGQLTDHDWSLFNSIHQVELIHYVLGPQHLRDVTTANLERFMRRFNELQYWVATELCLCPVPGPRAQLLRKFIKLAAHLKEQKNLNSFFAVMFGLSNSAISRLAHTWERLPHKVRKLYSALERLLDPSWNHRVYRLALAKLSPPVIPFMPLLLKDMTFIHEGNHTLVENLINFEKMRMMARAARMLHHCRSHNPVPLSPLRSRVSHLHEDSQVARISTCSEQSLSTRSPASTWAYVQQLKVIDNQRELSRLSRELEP
Sequence of Nuclear receptor subfamily 1 group I member 3 (Homo sapiens) (Q14994 whole entry, looked up): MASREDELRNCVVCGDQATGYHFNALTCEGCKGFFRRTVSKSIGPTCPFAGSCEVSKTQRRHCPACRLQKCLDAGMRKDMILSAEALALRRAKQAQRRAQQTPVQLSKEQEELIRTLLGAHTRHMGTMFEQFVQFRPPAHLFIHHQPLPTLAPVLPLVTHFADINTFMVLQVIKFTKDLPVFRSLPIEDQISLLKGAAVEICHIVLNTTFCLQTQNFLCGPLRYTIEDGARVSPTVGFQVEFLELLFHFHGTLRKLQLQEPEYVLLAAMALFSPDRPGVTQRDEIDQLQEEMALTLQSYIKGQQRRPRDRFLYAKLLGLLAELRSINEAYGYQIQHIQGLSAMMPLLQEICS
Sequence of Rap guanine nucleotide exchange factor 4 (Homo sapiens) (Q8WZA2 whole entry, looked up): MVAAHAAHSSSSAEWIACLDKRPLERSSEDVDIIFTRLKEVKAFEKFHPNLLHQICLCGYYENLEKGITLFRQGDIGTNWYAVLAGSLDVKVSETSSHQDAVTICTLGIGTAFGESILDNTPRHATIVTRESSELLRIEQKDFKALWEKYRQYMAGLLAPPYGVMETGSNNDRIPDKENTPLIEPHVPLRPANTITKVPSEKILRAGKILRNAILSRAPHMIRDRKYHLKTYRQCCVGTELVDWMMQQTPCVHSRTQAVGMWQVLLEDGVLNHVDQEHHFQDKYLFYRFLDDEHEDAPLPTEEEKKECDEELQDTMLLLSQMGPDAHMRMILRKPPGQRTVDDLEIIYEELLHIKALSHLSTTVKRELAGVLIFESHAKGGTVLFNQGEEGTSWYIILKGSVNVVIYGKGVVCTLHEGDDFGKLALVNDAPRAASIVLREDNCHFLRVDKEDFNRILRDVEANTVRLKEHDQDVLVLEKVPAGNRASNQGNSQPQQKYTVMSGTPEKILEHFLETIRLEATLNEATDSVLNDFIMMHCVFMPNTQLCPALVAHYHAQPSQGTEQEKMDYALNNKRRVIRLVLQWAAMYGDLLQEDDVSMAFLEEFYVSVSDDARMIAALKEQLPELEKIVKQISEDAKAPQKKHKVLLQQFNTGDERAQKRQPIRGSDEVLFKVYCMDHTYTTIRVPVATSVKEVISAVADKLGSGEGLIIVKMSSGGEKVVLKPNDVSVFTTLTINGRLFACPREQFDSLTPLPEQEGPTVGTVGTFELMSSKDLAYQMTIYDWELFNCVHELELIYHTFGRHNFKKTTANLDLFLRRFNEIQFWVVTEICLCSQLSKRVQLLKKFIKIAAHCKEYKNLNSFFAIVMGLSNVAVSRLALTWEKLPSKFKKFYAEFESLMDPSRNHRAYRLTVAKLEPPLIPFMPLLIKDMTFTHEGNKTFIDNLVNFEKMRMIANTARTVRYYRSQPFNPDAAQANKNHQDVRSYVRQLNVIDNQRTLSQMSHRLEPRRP

On to `Cc1ncc(CO)c(CN)c1O`, for which the Potency result in assay [1], in [2], in [3], in assay [4] and in [5] was “inactive” each time.
Turning to `CC(=O)Oc1cccc(C)c1`, the Potency entry in [1], in assay [2], in [3], in assay [4] and in assay [5] was “inactive” each time.
Take `CC(C)CCOC(=O)c1ccc(N(C)C)cc1`: the Potency result in [1], in assay [2], in assay [4] and in [5] was “inactive” in each case. Moreover, the Potency in [3] is 6.92 µM (active).
`CCOC(N)=O`: the Potency result in assay [1], in [2], in assay [3], in assay [4] and in [5] was “inactive” each time.
Take `CC(N)CCCC(C)(C)O` (centres undefined): the Potency entry in assay [3], in assay [4] and in [5] was “inactive” in each case.
For `Cc1ccccc1N=Nc1ccc(N=Nc2c(O)ccc3ccccc23)c(C)c1`, the Potency entry in [1], in assay [3], in assay [4] and in [5] was “inactive” in each case.
On to `CCN[C@H]1CN(CCCOC)S(=O)(=O)c2sc(S(N)(=O)=O)cc21`, for which the Potency entry in assay [1], in assay [3], in [4] and in assay [5] was “inactive” in each case. Besides, in assay [6], the result was inactive.
Take `CCc1nnc(NS(=O)(=O)c2ccc(N)cc2)s1`: the Potency entry in assay [1], in assay [2], in assay [4] and in assay [5] was “inactive” in each case.
For `CC(=O)N[C@H]1[C@H]([C@H](O)[C@H](O)CO)OC(C(=O)O)=C[C@@H]1N=C(N)N`, the Potency entry in assay [1], in [3], in assay [4] and in [5] was “inactive” throughout. For the same molecule, the result in [6] was inactive.
With `C1CCN2C[C@@H]3C[C@@H](CN4CCCC[C@@H]34)[C@H]2C1`, the Potency result in assay [1], in assay [4] and in assay [5] was “inactive” throughout.
For the molecule `O=C(O)Cn1c(C(=O)Nc2nc(-c3ccccc3Cl)cs2)cc2ccccc21`, the Potency entry in assay [3] and in assay [4] was “inactive” each time.
As for `CC(O)CCCCn1c(=O)c2c(ncn2C)n(C)c1=O` (centres undefined), the Potency entry in assay [1], in [3], in assay [4] and in [5] was “inactive” each time.
On to `NC(N)=NCCN1CCCCCCC1`, for which, in assay [1], the % pathology change, negative = correction is -4.73% [at 0.369 µM]. Besides, the outcome in assay [4] is “inactive [at 0.588 µM]”. Also, the activity change, negative = cell killing in assay [5] was 1.99% [at 0.588 µM].
With `O=C(O)CCCCC1CCSS1` (centres undefined), the Potency entry in assay [1], in assay [2], in [3], in assay [4] and in assay [5] was “inactive” each time. For the same molecule, the molecule was classed as inactive in assay [6].
Take `CN[C@@H]1[C@@H](O)[C@@H](O[C@@H]2[C@H](O)[C@H](O[C@H]3OC(CN)=CC[C@H]3N)[C@@H](N)C[C@H]2N)OCC1(C)O` (some centres undefined): the Potency entry in [1], in assay [4] and in assay [5] was “inactive” in each case.
On to `CCCCCOC(=O)Nc1nc(=O)n([C@@H]2O[C@H](C)[C@@H](O)[C@H]2O)cc1F`, for which the Potency result in assay [1], in [3], in [4] and in assay [5] was “inactive” in each case.
On to `CC1(C)S[C@@H]2[C@H](N=CN3CCCCCC3)C(=O)N2[C@H]1C(=O)O`, for which the Potency result in [1], in assay [3], in assay [4] and in assay [5] was “inactive” each time.
On to `CC(=O)N1C[C@H](O)C[C@H]1C(=O)O`, for which the Potency entry in [1] and in assay [3] was “inactive” each time.
As to `CO[C@@]1(NC(=O)C(C(=O)O)c2ccc(O)cc2)C(=O)N2C(C(=O)O)=C(CSc3nnnn3C)CO[C@@H]21` (some centres undefined), the Potency result in assay [1], in [3], in assay [4] and in [5] was “inactive” in each case.
Consider `O=C(O)c1ccc(OCCCOc2ccc(C(=O)O)cc2)cc1`, for which the Potency result in assay [1], in assay [3], in assay [4] and in assay [5] was “inactive” throughout.
As for `CCC(C)(CN(C)C)OC(=O)c1ccccc1` (centres undefined), the Potency entry in [1] and in [4] was “inactive” in each case.
As for `COc1ccccc1OCC(O)CO` (centres undefined), the Potency entry in [1], in assay [4] and in assay [5] was “inactive” each time.
With `C[n+]1ccccc1/C=N/O`, the Potency entry in assay [1], in assay [3], in assay [4] and in assay [5] was “inactive” each time.
As for `NC(=O)NC1NC(=O)NC1=O` (centres undefined), the Potency result in assay [1], in assay [2], in [3], in assay [4], in assay [5] and in assay [10] was “inactive” throughout. Besides, the result in assay [7], in assay [8], in assay [9], in assay [11], in assay [12] and in assay [13] was inactive. The molecule was called inactive in assay [14] and in assay [15].
In the case of `CC(C)c1cc2c(cc1S(=O)(=O)O)[C@@]1(C)CCC[C@@](C)(C(=O)O)[C@@H]1CC2`, the Potency entry in assay [1], in assay [3], in assay [4] and in assay [5] was “inactive” in each case.
Turning to `CCOc1ccccc1O[C@H](c1ccccc1)[C@H]1CNCCO1`, the Potency entry in assay [1] and in assay [3] was “inactive” each time.
Consider `O=C(O)COC(=O)Cc1ccccc1Nc1c(Cl)cccc1Cl`, for which the Potency entry in [1], in [4] and in assay [5] was “inactive” in each case. Moreover, the Potency in assay [3] was 17.4 µM (active).
Turning to `CCOC(=O)OC(C)OC(=O)[C@@H]1N2C(=O)[C@@H](NC(=O)[C@H](N)c3ccccc3)[C@H]2SC1(C)C` (some centres undefined), the Potency entry in [1], in [3], in assay [4] and in assay [5] was “inactive” throughout.
Regarding `O=C(O)C(S)C(S)C(=O)O` (centres undefined), the Potency entry in assay [1], in [3], in assay [4] and in [5] was “inactive” throughout.
Regarding `O=C(O)/C=C/c1ccc(Cn2ccnc2)cc1`, the Potency result in [1], in assay [2], in assay [4] and in [5] was “inactive” throughout.
`C[N+]1(C)CCCC(OC(=O)C(O)(c2ccccc2)c2ccccc2)C1` (centres undefined): the Potency result in assay [1], in assay [3], in assay [4] and in [5] was “inactive” in each case. The Potency in [2] was 12.3 µM (active).
Turning to `CC(=O)N(CC(O)CO)c1c(I)c(C(=O)NCC(O)CO)c(I)c(C(=O)NCC(O)CO)c1I` (centres undefined), the Potency result in [1], in assay [2], in assay [4] and in assay [5] was “inactive” throughout.
As for `CC(=O)SC[C@@H](Cc1ccccc1)C(=O)NCC(=O)OCc1ccccc1`, the Potency result in [1] is “inactive”. In addition, the Potency in assay [3] is 1.23 µM (active).
For the molecule `Cc1ccc(C(C)C)c(O)c1`, the Potency result in assay [1], in [2], in assay [3], in [4] and in [5] was “inactive” throughout. Moreover, the call in assay [11], in assay [12], in assay [13], in assay [14] and in assay [15] was inactive.
With `CC(C)NC[C@@H](O)COc1ccc(CC(N)=O)cc1`, the Potency entry in [1], in assay [4] and in assay [5] was “inactive” each time.
`COc1ccc(O)cc1`: the Potency result in assay [2] and in assay [3] was “inactive” in each case.
In the case of `NS(=O)(=O)c1cc(C2(O)NC(=O)c3ccccc32)ccc1Cl` (centres undefined), the Potency entry in [1], in assay [3], in [4] and in assay [5] was “inactive” each time.
`NC(=O)CC[C@@H](N)C(=O)O`: the Potency result in [1], in assay [3], in assay [4] and in assay [5] was “inactive” each time.
Turning to `Cc1c(NC(C)C)c(=O)n(-c2ccccc2)n1C`, the Potency entry in [1], in assay [3], in assay [4] and in assay [5] was “inactive” each time.
Consider `CCCCCC(C)N` (centres undefined), for which the Potency result in assay [1], in assay [3], in assay [4] and in assay [5] was “inactive” throughout.
For the molecule `NS(=O)(=O)c1ccc(C(=O)O)cc1`, the Potency result in [1], in [3], in assay [4] and in assay [5] was “inactive” in each case.
Regarding `NC(=O)NS(=O)(=O)c1ccc(N)cc1`, the Potency result in [1] and in assay [3] was “inactive” each time.
As to `CCCCOC(=O)c1ccc(N)cc1`, the Potency entry in [5] is “inactive”.
